# From PubChem BioAssay
# AMA1 RON2 block – inhibitors of Plasmodium falciparum AMA1-RON2 interaction | AlphaScreen AMA1-biotinylated RON2 peptide binding | Potency, µM (series often up to 58.2 µM), without a hit: at the top dose activity change, negative = inhibition, usual class: inhibitors | 360,000 compounds, 0.2% hits | AID 720542;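 also: 0% = vehicle wells and -100% = peptide control; nearly all actives have a fitted effect of over 45% in size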
#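 AMA1 (3D7) with his tag at 25 nM final met compounds first, then biotinylated RON2 peptide at 25 nM; detection used donor plus acceptor beads, 10 µg/mL apiece, read by AlphaScreen after 30 min at room temperature.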
# AmpC inh no detg – blocks E. coli AmpC beta-lactamase in detergent-free assay; 330,000 compounds, 0.52% hits; Potency, µM (doses to about 57.1 µM), for the others: at the highest dose activity change, negative = inhibition, most hits filed as inhibitors; P00811; AmpC nitrocefin hydrolysis, absorbance 480 nm, 0.0001% Triton;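 also: plate controls were no compound for no effect and no enzyme for full effect; nearly all actives have a fitted effect of over 20% in size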
# Target sequence (P00811 whole entry, looked up): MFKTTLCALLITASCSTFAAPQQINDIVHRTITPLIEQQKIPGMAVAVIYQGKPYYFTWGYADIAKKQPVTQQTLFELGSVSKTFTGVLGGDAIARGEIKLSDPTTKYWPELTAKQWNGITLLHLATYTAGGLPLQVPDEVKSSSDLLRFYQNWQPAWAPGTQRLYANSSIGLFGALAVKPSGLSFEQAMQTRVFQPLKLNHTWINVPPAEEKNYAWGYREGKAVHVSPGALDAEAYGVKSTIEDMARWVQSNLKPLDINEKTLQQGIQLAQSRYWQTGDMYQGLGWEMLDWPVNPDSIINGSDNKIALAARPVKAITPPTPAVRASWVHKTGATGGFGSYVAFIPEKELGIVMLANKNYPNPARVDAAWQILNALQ
#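 20 mM phosphate pH 7.0 + 0.01% (detergent screen) or 0.0001% Triton X-100; 5.3 nM AmpC reagent; cpd preinc 15 min RT; nitrocefin (800 uM stock) to start; A480 q20 s × 4 min; Activity was normalised to no-enzyme and no-compound control wells.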
# HCV inhibitor – HCV inhibition; Huh7.5.1 HCVcc-Cre infection, luciferase reporter, 44 h; Potency, µM (series often up to 41.8 µM), inactives show at the highest dose activity change, negative = inhibition, actives largely listed as inhibitors; 340,000 compounds, 3.4% hits; AID 651820
#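 Infectious HCV cell culture screen: compound-treated cells (1,000/well, pre-plated 4 h) are infected with HCVcc-Cre at roughly 0.5 moi and grown 44 h. Infection is quantified by luciferase signal after 15 min substrate incubation at room temperature.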
# Pf growth 96h – P. falciparum growth inhibition at 96 hour, primary screen for plastid delayed-death inhibitors. P. falciparum luciferase reporter growth, 96 h. Potency, µM (highest dose often 28.7 µM), without a hit: at the highest dose activity change, negative = inhibition, usual class: inhibitors. 320,000 compounds, 6.9% hits
#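 Delayed-death screen, second-generation endpoint: infected erythrocytes, 2% hematocrit, 0.05% parasitemia final; 96 hours at 37 C, 5% CO2; luciferase detection reagent; luminescence decrease equals reduced growth.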
# AmpC detergent – AmpC beta-lactamase inhibition with detergent present; P00811; AmpC hydrolysis of nitrocefin, absorbance 480 nm, 0.01% Triton; Potency, µM (top dose mostly 114 µM), for inactives: at the top dose activity change, negative = inhibition, usual class: inhibitors; 370,000 compounds, 0.041% hits;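 also: 0% = no-compound wells and -100% = no-enzyme wells; nearly all actives have a fitted effect of over 25% in size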
#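 20 mM phosphate pH 7.0 + 0.01% (detergent screen) or 0.0001% Triton X-100; 5.3 nM AmpC reagent; cpd preinc 15 min RT; nitrocefin (800 uM stock) to start; A480 q20 s × 4 min; Activity was normalised to no-enzyme and no-compound control wells.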
# Pf growth 48h – P. falciparum growth inhibition at 48 hours (one generation); P. falciparum luciferase growth in erythrocytes, 48 h; Potency, µM (doses to about 28.7 µM), for inactives: at the top dose activity change, negative = inhibition, actives largely listed as inhibitors; 310,000 compounds, 5.9% hits; AID 504832
#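 In quantitative HTS format, infected erythrocytes bearing luciferase-reporter parasites were treated for a single generation at 37 C. Luminescence after adding detection reagent served as the growth measure.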
# * = called active by the depositor; u = inconclusive; x = no result shown; [ ] = another dose, or the depositor's remark. This is a sample that favours compounds with a hit; in the whole collection about 11% have one here. Calls follow the shape of the dose curve; as a rule, active = well fitted curve in the direction sought with a large enough effect; inconclusive = small, poorly fitted or top-dose-only effect, or another doubt; inactive = no such curve, though single readings can be large; an effect the other way counts as inactive or inconclusive. Unless noted, % is scaled to controls: 0 for no effect and ±100 for the full control effect; potency is read from the fitted curve at half-maximal effect.
SMILES,AMA1 RON2 block,AmpC inh no detg,HCV inhibitor,Pf growth 96h,AmpC detergent,Pf growth 48h
COc1ccccc1N1CCN(CC(O)COc2ccc(S(=O)(=O)N3CCOCC3)cc2)CC1 (centres undefined),-9%,22%,u,8.3µM*,u,x
O=C(NCc1nc2ccccc2[nH]1)C1=C[C@H](c2csc3ccccc23)C[C@H](OCc2ccc(CO)cc2)O1,-2%,-1%,u,15µM*,0%,12µM*
COc1ccc(CCNC(=O)CCn2c(=O)c3ccccc3n(CC(=O)Nc3ccc(C)cc3C)c2=O)cc1OC,x,x,x,x,20%,x
NC1=NC[C@H](Cc2ccc(O)cc2)N1CC1CCCCC1,-5%,-31%,16%,2.6µM*,7%,5.9µM*
CC1CN(Cc2nc3c(c(=O)n(C)c(=O)n3C)n2CCc2ccccc2)CC(C)O1 (centres undefined),-1%,x,-11%,x,x,x
Cc1ccc(Cl)cc1N1CCN(C(=O)c2cc(S(=O)(=O)N3CCC(C)CC3)cn2C)CC1,x,x,x,x,18%,x
Cc1ccccc1N(C(=O)c1snc(C(N)=O)c1N)C(C(=O)NCC1CCCO1)c1ccc(N(C)C)cc1 (centres undefined),-24%,-5%,-1%,u,2%,1.7µM*
Fc1ccc(NCc2nnc3n2CCCCC3)cc1Cl,x,x,x,x,13%,x
CC(NC(=O)c1cc2c(=O)n(C)c3ccccc3c2n1C)c1ccc2c(c1)OCCO2 (centres undefined),-4%,x,-6%,x,x,x
CCOC(=O)N1CCN(c2ccccc2OC)CC1,6%,1%,1%,17%,-10%,86%
Cc1onc(-c2c(F)cccc2Cl)c1C(=O)N=C(N)N1CC(C)OC(C)C1 (centres undefined),-26%,19%,8%,10µM*,-8%,u
CCC(=O)N1CCN(c2ccccc2NC(=O)c2ccc(-c3cccc([N+](=O)[O-])c3)o2)CC1,-9%,-18%,u,5%,-22%,8.3µM*
Cc1ccccc1OCCCCn1c(CO)nc2ccccc21,10%,96%,11µM*,u,-2%,u
Cc1c(Cl)cccc1NC(=O)Nc1nnc(N(C)C2CCCCC2)s1,x,x,x,x,0%,x
C/C(=N\NC(=O)c1ccc(Cn2cc(Br)cn2)o1)c1cccc(NC(=O)C(C)C)c1,-3%,-7%,u,12µM*,8%,-15%
O=C1Nc2cc(C(=O)NCCN3CCCCCC3)ccc2S/C1=C\c1ccccc1,-20%,193%,14µM*,u,-5%,u
COc1ccc(N(C)S(=O)(=O)c2ccc3c(c2)oc(=O)n3C)cc1,-11%,-24%,1%,7.4µM*,5%,-10%
O=C(Nc1cccc(F)c1)Nc1ccc2c(c1)CCC2,0%,-20%,-1%,1.7µM*,5%,-8%
Oc1c(C(c2cccs2)N2CCN(c3ccccc3)CC2)ccc2cccnc12 (centres undefined),x,x,x,u,-2%,u
O=C(CCC1N=C2c3ccccc3N=C(SCC(=O)Nc3ccc(F)cc3)N2C1=O)NCc1ccco1 (centres undefined),x,x,x,x,10%,x
Cc1cc(Oc2ccc(-c3ccccc3)cc2)nc(N2CCOCC2)n1,1%,-2%,-8%,u,2%,u
CCOc1ccccc1CNC(=O)CN1C(=O)CCn2nc(-c3cn(C)c4ccccc34)cc21,x,x,x,x,4%,x
CC(C)Cc1nc(SCC(=O)N2CCCCC2)c2c(=O)n(C)c(=O)n(C)c2n1,8%,-11%,25µM*,53%,0%,10%
Cc1ccc2cc(CN(CC3CCCO3)C(=S)Nc3ccccc3)c(=O)[nH]c2c1C (centres undefined),2%,45%,u,-5%,-12%,10µM*
CCc1ccc(NC(=O)CCn2cnc3ccccc3c2=O)cc1,x,x,x,x,7%,x
SMILES,AMA1 RON2 block,AmpC inh no detg,HCV inhibitor,Pf growth 96h,AmpC detergent,Pf growth 48h
O=C(Nc1ccc(CN2CCCCC2)cc1)c1cc(Br)ccc1Cl,41%,-16%,u,u,7%,12µM*
Cc1cc(C)n(/N=C/c2ccc(C(C)C)cc2)c(=O)c1C#N,17%,12%,11%,u,u,1.9µM*
COc1ccc(-n2c(=O)c(CCC(=O)N(C)Cc3ccccc3C)nc3ccccc32)cc1,-13%,35%[11.4 µM],u,8.3µM*,-15%,10µM*
C=CCNC(=S)N1CCN(c2ccc([N+](=O)[O-])cc2)CC1,-11%,-23%,-27%,u,-11%,1.7µM*
COc1cc2c(cc1OC)C(c1ccc(F)cc1)N(c1ccccc1)C(=O)C2 (centres undefined),x,x,x,x,-9%,x
CC(NC(=S)NC1CCCCC1)C(c1cccs1)N1CCOCC1 (centres undefined),-4%,-1%,-1%,8.3µM*,0%,u
Cc1csc(NC(=O)CSc2nc3ccccc3c(=O)[nH]2)n1,-12%,-60%,29%,-5%,u,4%
COC(=O)c1cc(Cc2ccc(N)c(C(=O)OC)c2)ccc1N,-2%,-21%,-29%,73%,-5%,x
CCN(CCCNC(=O)CN1N=C(c2ccccc2)CCC1=O)c1ccccc1,x,x,x,x,1%,x
Cc1cccc(NC(=O)C2CCCN2C(=O)OCc2ccccc2)c1 (centres undefined),12%,-1%,0%,31%,-2%,u
Cc1ccc2[nH]c(=O)c(CN(CCCN3CCOCC3)C(=O)Nc3ccc(Cl)cc3)cc2c1,3%,11%,u,0%,-5%,3.7µM*
CCn1nc(C(=O)Nc2ccc3c(c2)OCCO3)c2ccccc2c1=O,-14%,x,x,x,x,x
CCOC(=O)CSc1nc2cc(OCC)ccc2cc1C#N,12%,-4%,-27%,x,u,119%
Cc1ccc([C@@H]2CC=C(C(=O)O)[C@H](c3ccc(F)cc3)N2S(=O)(=O)c2ccc(C)cc2)cc1,15%,-15%,16%,78%,-13%,32%
Cc1c(Cl)cccc1-c1ccc(C(=O)Nc2ccc(F)cc2)o1,x,x,x,x,4%,x
CC(=O)c1cccc(NC(=O)c2c(C)nn(-c3ccc(F)cc3)c2-n2cccc2)c1,x,x,x,x,17%,x
CC(C)(CNC(=S)NCCc1ccccc1)CNC(=S)NCCc1ccccc1,56%,-19%,u,u,1%,13µM*
CN(c1ccccc1)S(=O)(=O)c1cccc(C(=O)Nc2ccc(N3CCOCC3)cc2)c1,u,63%,10µM*,u,3%,u
COc1cc(/C=C\C(=O)NCc2ccc3[nH]c(C)cc3c2)cc(OC)c1OC,1%,-35%,-28%[8.37 µM],13µM*,-9%,12µM*
